From PubChem BioAssay (NCI)
About 79,000 compounds went through this panel and 15% of them were active in at least one assay; those are over-represented in the sample as a whole. Cut-off read from the data, not from the text of the source: active = growth inhibition above about 70%; inactive = the rest.

Key:
[1] = NCI Yeast Anticancer Drug Screen. Data for the rad50 strain (AID 155);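 note: 0% = growth of vehicle-only cultures of the same strain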; conditions: S. cerevisiae rad50 strain growth inhibition; at 50.0 µM; hits give high values
Method in brief: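 Readout: growth inhibition relative to vehicle-treated cultures. Compound exposure was carried out in a genetically defined yeast strain deficient in DNA damage repair.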

[2] = NCI Yeast Anticancer Drug Screen. Data for the mec2-1 strain (AID 157); conditions: S. cerevisiae mec2-1 strain, at 50.0 µM, hits give high values
Method in brief: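 mec2-1 yeast strain, carrying an alteration in DNA damage repair or cell cycle control, was exposed to compounds; growth inhibition was measured relative to vehicle-treated controls.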

[3] = NCI Yeast Anticancer Drug Screen. Data for the sgs1 mgt1 strain (AID 161);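 note: 0% = growth of cultures given vehicle only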; conditions: S. cerevisiae sgs1 mgt1 strain, at 50.0 µM, hits give high values
Method in brief: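 This yeast growth screen uses a strain with defined DNA-repair lesions; compound-treated growth is compared with vehicle-treated growth.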

[4] = NCI Yeast Anticancer Drug Screen. Data for the cln2 rad14 strain (AID 165);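 note: 0% = growth equal to vehicle treated cultures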; conditions: S. cerevisiae cln2 rad14 strain, at 50.0 µM, hits give high values
Method in brief: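 Yeast carrying cln2 and rad14 alterations (cell cycle control and DNA damage repair) were exposed to compounds. Growth inhibition was measured against vehicle-treated controls.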

[5] = NCI Yeast Anticancer Drug Screen. Data for the bub3 strain (AID 167); conditions: S. cerevisiae bub3 mutant strain, at 50.0 µM, hits give high values
Method in brief: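 Readout: yeast growth inhibition, expressed relative to vehicle-only wells. The test organism is a mutant strain from a panel with lesions in DNA repair or checkpoint genes.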

[6] = NCI Yeast Anticancer Drug Screen. Data for the mlh1 rad18 strain (AID 175); conditions: S. cerevisiae mlh1 rad18 strain growth inhibition; at 50.0 µM; hits give high values
Method in brief: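 Growth inhibition of the yeast strain was measured after compound exposure and expressed relative to vehicle-treated controls. The strain carries defined defects in DNA damage repair.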

Measured: growth inhibition

CCCC(=O)C1=C(O)C(CC2=C(O)C(C)(C)C(=O)C(C(=O)CCC)=C2O)=C(O)C(C)(C)C1=O
inactive: [1] 26.3% | [2] -12.4% | [3] -2.5% | [4] 1% | [5] -0.15% | [6] 1.3%

O
inactive: [1] 13.2% | [2] 9.15% | [3] 17% | [4] 6.2% | [5] -16.8% | [6] -4%

COc1ccc(C(=O)c2ccc(OC)c3ccccc23)c2ccccc12
inactive: [1] -7.3% | [2] -5.8% | [3] -1.2% | [4] -22.9% | [5] 3.35% | [6] 4.25%

COC(C[P+](Cc1ccccc1)(c1ccccc1)c1ccccc1)OC
inactive: [1] 66.9% | [2] -2.7% | [3] 39% | [4] 2.4% | [5] 4.1% | [6] 4.35%

O=C(Nc1ccc2ccccc2c1)c1ccc(Cl)c(Cl)c1
inactive: [1] -5% | [2] 29.6% | [3] 24.9% | [4] -6.8% | [5] 18.9% | [6] 27.4%

NC(N)=Nc1ccccc1OC1OC(CO)C(O)C(O)C1O (stereo not given)
inactive: [1] -12.4% | [2] 16.1% | [3] 2.55% | [4] -50.5% | [5] -7% | [6] -2.25%

CN(C)c1ccc(S(=O)c2ccc(N(C)C)cc2)cc1
inactive: [1] -30.4% | [2] -27.9% | [3] -44.9% | [4] -4.75% | [5] -48.4% | [6] -35%

CC(=O)OC1CC2C=CC1C2 (stereo not given)
inactive: [1] -3.55% | [2] -3.8% | [3] 3.6% | [4] 1.65% | [5] 15.4% | [6] -7.7%

O=C(CCC(=O)Oc1ccccc1)Oc1ccccc1
inactive: [1] -15.9% | [2] -1.1% | [3] -31.6% | [4] 3.2% | [5] 28.3% | [6] 13.7%

CC(=O)NNC(=S)N/C=C(/C(=O)c1ccccc1)c1ccccc1
inactive: [1] -22.7% | [2] -9.45% | [3] -16.7% | [4] 3.75% | [5] -16.4% | [6] -6.9%

COC(=O)C1(C)CCCC2(C)C1CCC1(O)C2CC2OC2(C(C)C)C1O (stereo not given)
inactive: [1] -2.65% | [2] -21.4% | [3] -0.9% | [4] -31.4% | [5] -13.2% | [6] 3.45%

Cc1ncc([N+](=O)[O-])cc1C(=O)O
inactive: [1] 1% | [2] 10% | [3] -0.75% | [4] -7.1% | [5] 5.7% | [6] -1.45%

CCC(CCC(C)C1CCC2C3CC=C4CC(OC(=O)Nc5ccccc5)CCC4(C)C3CCC12C)C(C)C (stereo not given)
inactive: [1] -23.4% | [2] -28.1% | [3] -15.9% | [4] -38.5% | [5] -1.5% | [6] -26.4%

ClC1CC2CCC1C2Br (stereo not given) (tested in a mixture with another compound)
inactive: [1] -19.6% | [2] -14.2% | [3] -21.1% | [4] -31.9% | [5] -0.45% | [6] -17.1%

C#CC(OC(=O)NC(C(=O)OC)C(C)C)(c1ccccc1)c1ccccc1 (stereo not given)
inactive: [1] 31.1% | [2] -10.3% | [3] 14.3% | [4] -4.85% | [5] 0.2% | [6] 7.55%

COC(=O)C1=C(C(=O)OC)C23CC4CCC2(C(=O)C1O3)C4(C)C (stereo not given)
inactive: [1] 36.4% | [2] 18% | [3] 23% | [4] 8.65% | [5] 21.5% | [6] -5.15%

Nc1ccc2c(c1)Cc1cccc(N)c1-2
inactive: [1] 31.8% | [2] 11.2% | [3] 0.7% | [4] 11% | [5] 7.2% | [6] 1.9%

C=C1C(O)CCC2(C)C1CCC1C2CCC2(C)C(C(C)CCCC(C)C)CCC12 (stereo not given)
inactive: [1] -5% | [2] -5.35% | [3] -3.1% | [4] -39.6% | [5] -4.4% | [6] -2.45%

O=[N+]([O-])c1cccc(NC(c2ccccc2)S(=O)(=O)O)c1 (stereo not given)
inactive: [1] -5.15% | [2] -18.6% | [3] 9.65% | [4] 18.9% | [5] 8.75% | [6] 5.15%

O=C1c2ccccc2C(C2N=Nc3ccccc32)c2ccccc21 (stereo not given)
inactive: [1] 7.1% | [2] 5.15% | [3] 15.6% | [4] 26.1% | [5] 3.8% | [6] 6.2%

O=C(Cl)c1cc(I)c(I)c(I)c1
inactive: [1] 41% | [2] 47.3% | [3] 54.3% | [4] 37.2% | [5] 53.2% | [6] 40%

Nc1ccc(C(=O)NN2C(=O)C(Cl)C2c2ccccc2Cl)cc1 (stereo not given)
inactive: [1] 45.2% | [2] 32.7% | [3] 27.9% | [4] 38.8% | [5] 38.3% | [6] 31.5%

Oc1ccc(C=NCCN=Cc2ccc(O)cc2)cc1
inactive: [1] 9.55% | [2] -17.4% | [3] -14.8% | [4] -24.2% | [5] 5.1% | [6] 12.1%

CCc1cc(CN2CCN(CCO)CC2)c(O)c(CN2CCN(CCO)CC2)c1
inactive: [1] 1.5% | [2] 6% | [3] -13.2% | [4] 3% | [5] -0.9% | [6] 9.35%

Cc1ccc(S(=O)(=O)Nc2ccc(S(C)(=O)=O)cc2)cc1
inactive: [1] 2.4% | [2] -4.2% | [3] -5.6% | [4] -36.4% | [5] 3.85% | [6] 3.3%

COc1ccc2c(=O)c(-c3ccc(OC)c(OC)c3)c(C)oc2c1
inactive: [1] -0.7% | [2] -1.5% | [3] 13.1% | [4] 7.5% | [5] -31.4% | [6] -4.85%

CC(C)CCCC(C)C1CCC2C(CC(=O)O)C(C3(C)CCC(O)CC3=O)CCC2(C)C1 (stereo not given)
inactive: [1] 23.9% | [2] 27.1% | [3] 25.9% | [4] 8.35% | [5] 1.85% | [6] 33%

CC(C)C1N=C(N)N=C(N)N1c1ccc(Cl)c(Cl)c1 (stereo not given)
inactive: [1] 17.4% | [2] 10.1% | [3] 8% | [4] -16.9% | [5] 5.25% | [6] 6.6%

COc1ccc(S(=O)(=O)O)cc1NC(=O)CC(=O)c1cccc([N+](=O)[O-])c1
inactive: [1] -5.5% | [2] -18% | [3] 9.2% | [4] 9.05% | [5] -12% | [6] -15.9%

CCOC(=O)Nc1cc(Cl)c2ncn(C(=O)OCC)c2n1
inactive: [1] 40.3% | [2] 16.2% | [3] 10.9% | [4] 18.9% | [5] 3.05% | [6] 17.9%

O=C(C(=O)N1CCc2ccccc21)c1c[nH]c2ccccc12
inactive: [1] 5.75% | [2] 2% | [3] -11.8% | [4] 3.1% | [5] -2.95% | [6] 12.5%

Cc1ccc(S(=O)(=O)NC(C)C(=O)O)cc1 (stereo not given)
inactive: [1] -1.5% | [2] -6.65% | [3] 4.9% | [4] 3.2% | [5] -7.65% | [6] 4.6%

Cn1c([N+](=O)[O-])cnc1CN1CCN(CCO)CC1
inactive: [1] -2.9% | [2] -6.95% | [3] -39.1% | [4] 26.7% | [5] -20.3% | [6] 3%

Nc1nc(N)c2nc(-c3ccc([N+](=O)[O-])cc3)c(=O)[nH]c2n1
inactive: [1] -9.75% | [2] -8.5% | [3] -2.05% | [4] -11.3% | [5] 29.2% | [6] 14.7%

COc1ccc(CC(C)C(C)Cc2ccc(OC)c(OC)c2)cc1OC (stereo not given)
inactive: [1] 4.9% | [2] 9.15% | [3] 1.6% | [4] -4.75% | [5] 4.25% | [6] -3.6%

Nc1ccc(S(=O)(=O)n2c(=O)oc3cc(Cl)ccc32)cc1
inactive: [1] 0.75% | [2] 5.75% | [3] 8.9% | [4] -6.7% | [5] 14.1% | [6] 19.8%

Cn1cc(/C=C\C(=O)O)c2ccccc21
inactive: [1] -10.7% | [2] -0.6% | [3] 6.7% | [4] -35.2% | [5] -26.9% | [6] 6.4%

CS(=O)CC1OC2OC3C(CO)OC(OC4C(CO)OC(OC5C(CO)OC(OC6C(CO)OC(OC7C(CO)OC(OC8C(CO)OC(OC1C(O)C2O)C(O)C8O)C(O)C7O)C(O)C6O)C(O)C5O)C(O)C4O)C(O)C3O (stereo not given)
inactive: [1] -1.9% | [2] -17.4% | [3] -8.55% | [4] -21.4% | [5] -8% | [6] 10.2%

COC(=O)NC1(NC(=O)OC)NC(=O)c2cc(OC)c(OC)c(OC)c2N1
inactive: [1] 17.1% | [2] 8.45% | [3] 10.8% | [4] -10.8% | [5] -12.3% | [6] 3.85%

O=C(C1OC1c1ccccc1)C1OC1c1ccccc1 (stereo not given)
inactive: [1] -6.05% | [2] 10.2% | [3] 9.55% | [4] -12.4% | [5] 62.1% | [6] 37%
